High-throughput results (PubChem)
Giardia FBPA inh-1 – qHTS Assay for Inhibitors of Fructose-1,6-bisphosphate Aldolase from Giardia Lamblia. A8B2U2. 0.71% of 290,000 active. purified Giardia FBPA. Potency, µM (highest dose often 59.6 µM), inactives show at the highest dose activity, negative = inhibition, hits mostly inhibitors; further: potency means the concentration at half of the fitted maximal effect; nearly all actives have a fitted effect of over 55% in size
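Giardia FBPA (40 nM reagent) was preincubated 10 min at RT with compound (up to 57.5 uM final), then substrate plus GAPDH/TPI/NAD/arsenate coupling system with diaphorase/resazurin was added; resorufin fluorescence (525/598 nm) was read after 20 min.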
Pf growth 96h – Primary qHTS for delayed death inhibitors of the malarial parasite plastid, 96 hour incubation. P. falciparum luciferase reporter growth, 96 h. Potency, µM (top dose mostly 28.7 µM), for the others: at the top dose activity change, negative = inhibition, most hits filed as inhibitors. 6.9% of 320,000 active. AID 504834, 2011; further: potency means the concentration at half of the fitted maximal effect
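P. falciparum expressing integrated firefly luciferase grown in erythrocytes (2% hematocrit, 0.05% parasitemia final) with compounds for 96 hours at 37 C, 5% CO2. Growth inhibition read as loss of luminescence after adding luciferase detection reagent.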
Pf growth 48h – Primary qHTS for delayed death inhibitors of the malarial parasite plastid, 48 hour incubation | 5.9% of 310,000 active | Potency, µM (doses to about 28.7 µM), without a hit: at the top dose activity change, negative = inhibition, hits mostly inhibitors | P. falciparum luciferase growth in erythrocytes, 48 h; further: potency means the concentration at half of the fitted maximal effect
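Luciferase-expressing parasites in RBCs, 2% Hct / 0.1% parasitemia final; RPMI 1640 + 0.5% Albumax; 37 C, 5% CO2, one generation; luminescence read-out, lower signal = inhibition.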
Sm TGR inh – qHTS Assay for the Inhibitors of Schistosoma Mansoni Peroxiredoxins; Schistosoma mansoni thioredoxin glutathione reductase (TGR), Q962Y6; purified TGR, DTNB reduction, TNB absorbance 405 nm; Potency, µM (doses to about 114 µM), inactives show at the highest dose activity change, negative = inhibition, hits mostly inhibitors; 3% of 360,000 active; AID 485364, 2010; further: potency means the concentration at half of the fitted maximal effect; nearly all actives have a fitted effect of over 60% in size
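TGR 20 nM + NADPH 100 uM (dispensed conc.), cpd preinc 15 min RT; start with NADPH (500 uM addition) then DTNB (15 mM addition). Kinetic TNB absorbance, 405 nm filter. Four-parameter Hill fit across titration.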
HCMV inh – qHTS Assay for inhibitors of the human cytomegalovirus (HCMV); HFF cells, HCMV-luciferase reporter, 72 h; active compounds read low; 4.5% of 410,000 active; activity change, negative = inhibition, % at 57.5 µM; in the data active means activity change below about -60%; inconclusive means no clear call, values can overlap the other calls; inactive means above about -39%
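Human foreskin fibroblasts infected with luciferase-reporter HCMV at MOI 1 PFU/cell, compounds at two doses. Luciferase measured 72 h post infection; normalized to buffer-only basal and Salinomycin (10uM) controls.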
Giardia growth – qHTS Assay for Inhibitors of Fructose-1,6-bisphosphate Aldolase from Giardia Lamblia: Giardia lamblia growth inhibition; shares compounds with Giardia FBPA inh-1; Giardia lamblia trophozoite growth inhibition; Potency, µM (top dose mostly 57.5 µM), for inactives: top-dose activity change, negative = inhibition, hits mostly inhibitors; 5% of 1,500 active; AID 2785, 2010;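 further: potency means the concentration at half of the fitted maximal effect; trophozoites exposed to compound for 48 h at 37 °C; nearly all actives have a fitted effect of over 70% in size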
Mammalian tox – qHTS Assay for Inhibitors of Fructose-1,6-bisphosphate Aldolase from Giardia Lamblia: Mammalian cellular toxicity. shares compounds with Giardia FBPA inh-1. mammalian cell viability counter-screen, qHTS. Potency, µM (highest dose often 57.5 µM), without a hit: at the highest dose viability change, negative = toxicity, actives largely listed as inhibitors. 4% of 1,500 active. AID 2786, 2010;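 further: Chinese hamster ovary cells used as mammalian cytotoxicity surrogate; viability measured as cellular ATP by luminescence; potency means the concentration at half of the fitted maximal effect; compound exposure lasted 48 h before reading; nearly all actives have a fitted effect of over 60% in size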
Giardia FBPA inh-2 – qHTS Assay for Inhibitors of Fructose-1,6-bisphosphate Aldolase from Giardia Lamblia: Primary screen confirmation; AID 2787, 2010; 5% of 1,500 active; shares compounds with Giardia FBPA inh-1; Potency, µM (top dose mostly 57.5 µM), without a hit: at the highest dose activity change, negative = inhibition, hits mostly inhibitors; purified Giardia aldolase enzyme activity, qHTS; further: potency means the concentration at half of the fitted maximal effect; nearly all actives have a fitted effect of over 45% in size
Rabbit FBPA inh – qHTS Assay for Inhibitors of Fructose-1,6-bisphosphate Aldolase from Giardia Lamblia: Rabbit FBPA Selectivity; Potency, µM (doses to about 57.5 µM), inactives show top-dose activity, negative = inhibition, hits mostly inhibitors; 4% of 1,500 active; Rabbit muscle FBPA enzyme inhibition, selectivity counter-screen; shares compounds with Giardia FBPA inh-1; further: potency means the concentration at half of the fitted maximal effect; nearly all actives have a fitted effect of over 60% in size
Target sequence (P00883 whole entry, looked up): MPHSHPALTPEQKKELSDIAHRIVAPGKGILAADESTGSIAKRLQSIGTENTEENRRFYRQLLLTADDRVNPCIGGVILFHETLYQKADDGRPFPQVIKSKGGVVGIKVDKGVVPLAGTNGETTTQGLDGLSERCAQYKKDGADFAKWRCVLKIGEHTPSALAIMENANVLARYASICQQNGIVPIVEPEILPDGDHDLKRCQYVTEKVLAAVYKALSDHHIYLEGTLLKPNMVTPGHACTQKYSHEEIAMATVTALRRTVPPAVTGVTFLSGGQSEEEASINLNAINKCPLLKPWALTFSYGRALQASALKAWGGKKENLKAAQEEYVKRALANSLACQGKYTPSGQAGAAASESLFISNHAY
GAPDH counter – qHTS Assay for Inhibitors of Fructose-1,6-bisphosphate Aldolase from Giardia Lamblia: Coupling assay counterscreen confirmation; shares compounds with Giardia FBPA inh-1; GAPDH coupling enzyme counterscreen, biochemical, qHTS; Potency, µM (highest dose often 57.5 µM), for the others: at the highest dose activity change, negative = inhibition, hits mostly inhibitors; 6% of 1,500 active; AID 2795, 2010; further: potency means the concentration at half of the fitted maximal effect; nearly all actives have a fitted effect of over 55% in size
Active calls of the source: *; [ ] = dose if it differs, or a comment. Compounds with a hit are over-represented: about 14% of the library has one in this group of screens. Unless noted, the call rests on the fitted dose curve; in most records, active means well fitted curve in the direction sought with a large enough effect; inconclusive means small, poorly fitted or top-dose-only effect, or another doubt; inactive means no such curve, though single readings can be large; an effect the other way counts as inactive or inconclusive. On the % scale 0 is the no-effect control and ±100 the full control effect.

CCS(=O)(=O)N1CCN(Cc2ccncc2)CC1 was read as Giardia FBPA inh-1 14µM*, Pf growth 96h 8%, Pf growth 48h 2%, Sm TGR inh 5%, HCMV inh 28, Giardia growth 14%, Mammalian tox 12%, Giardia FBPA inh-2 7%, Rabbit FBPA inh 4% and GAPDH counter 17%.
COc1ccc(Cl)cc1NC(=O)CN1CCCCCC1 was read as Giardia FBPA inh-1 5%, Pf growth 96h inconclusive, Pf growth 48h -5%, Sm TGR inh -9% and HCMV inh -4.
`Oc1ccc(-c2cn3c(n2)SCC3)cc1O` gave Giardia FBPA inh-1 18µM*, Pf growth 96h inconclusive, Sm TGR inh inconclusive, HCMV inh 36, Giardia growth 0%[10.4 µM], Mammalian tox -13%, Giardia FBPA inh-2 inconclusive, Rabbit FBPA inh inconclusive and GAPDH counter -16%.
`O=c1nc(N/N=C/c2c[nH]c3ccccc23)cn[nH]1` gave Giardia FBPA inh-1 18µM*, Pf growth 96h 0.41µM*, Pf growth 48h 193%, Sm TGR inh 15%, HCMV inh 0, Giardia growth 3%, Mammalian tox 2%, Giardia FBPA inh-2 -2%, Rabbit FBPA inh 0% and GAPDH counter 2%.
CC(=O)C1=C(c2ccc(Cl)c(Cl)c2)N(C(C)=O)n2c(C)nnc2S1 was read as Sm TGR inh inconclusive and HCMV inh -29.
`O=C(N/N=C/c1ccc(OCc2ccccc2)cc1)c1ccncc1` gave Giardia FBPA inh-1 0%, Pf growth 96h inconclusive, Pf growth 48h 3%, Sm TGR inh -3% and HCMV inh -11.
O=C(NC(=S)Nc1ncccn1)c1ccc(F)cc1 was read as Giardia FBPA inh-1 6.3µM*, Pf growth 96h 3%, Pf growth 48h 29%, Sm TGR inh 41%, HCMV inh 41, Giardia growth inconclusive, Mammalian tox -8%, Giardia FBPA inh-2 2%, Rabbit FBPA inh 6% and GAPDH counter 11%.
For COCCNC(=S)NNc1ccc(Cl)c(C(=O)O)c1 the results were Giardia FBPA inh-1 7.1µM*, Pf growth 96h 22%, Pf growth 48h 6%, Sm TGR inh 3%, HCMV inh -30, Giardia growth inconclusive, Mammalian tox 4%, Giardia FBPA inh-2 -8%, Rabbit FBPA inh -4% and GAPDH counter -7%.
